Test [1] is described as follows: qHTS assay to identify small molecule agonists of the vitamin D receptor (VDR) signaling pathway - cell viability counter screen (AID 743224; active = well fitted curve in the direction sought with a large enough effect in the repeat runs; an effect the other way counts as inactive or inconclusive; also: nearly all actives have a fitted effect of over 50% in size; also: potency is read from the fitted curve at half-maximal effect). The following applies: VDR-bla HEK293T viability, CellTiter-Glo luminescence, 16 h; series mostly up to 62.6 µM. The method in brief:
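Viability is measured in the same wells as the VDR-bla reporter assay: after 16 h compound treatment and 2 h substrate loading, CellTiter-Glo is added and luminescence read 30 min later.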
(In qHTS, concentration-response curves come from the screen itself.)

A short description of test [2]: qHTS assay to identify small molecule antagonists of the vitamin D receptor (VDR) signaling pathway - cell viability counter screen (AID 743225; active = well fitted curve in the direction sought with a large enough effect in the repeat runs; an effect the other way counts as inactive or inconclusive; also: nearly all actives have a fitted effect of over 50% in size; also: potency is read from the fitted curve at half-maximal effect). The note with it: VDR-bla HEK293T viability, CellTiter-Glo luminescence, 16 h; series mostly up to 61 µM. The essentials: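 Same-well multiplex: following 16 h treatment of HEK 293T cells carrying a UAS-driven beta-lactamase reporter with compound and agonist (3 nM final), and a 2 h FRET substrate step, CellTiter-Glo was added and luminescence read after 30 min.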

The nature of test [3]: qHTS assay to identify small molecule agonists of the NFkB signaling pathway - cell viability counter screen (AID 1159515). Also: nearly all actives have a fitted effect of over 55% in size. Also: potency is read from the fitted curve at half-maximal effect. The note with it: NFkB-bla ME-180 viability, CellTiter-Glo luminescence, 5 h; series mostly up to 61 µM. The essentials:
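Multiplexed viability readout: after the 5 hr compound exposure and 1.5 hr FRET substrate step, CellTiter-Glo reagent went into the same NFkB-bla ME-180 wells; ATP luminescence was measured after 30 min at room temperature.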

Test [4] can be described thus: qHTS assay to identify small molecule agonists of the endoplasmic reticulum stress response signaling pathway (AID 1159516; active = well fitted activation curve with a large enough effect in the signal ratio in the repeat runs, not every such curve was filed as active; the % refers to the signal ratio). The following applies: ESRE-bla HeLa, ER stress beta-lactamase reporter, 5 h; series mostly up to 61 µM. The method in brief:
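Tox21 10K library screened in quantitative HTS format on ESRE-bla HeLa cells, a beta-lactamase reporter under ER stress response element control; 5 hr treatment, FRET read.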

Test [5] is described as follows: qHTS assay to identify small molecule agonists of the endoplasmic reticulum stress response signaling pathway - cell viability counter screen (AID 1159517). Also: nearly all actives have a fitted effect of over 50% in size. Also: potency is read from the fitted curve at half-maximal effect. The note with it: ESRE-bla HeLa viability, CellTiter-Glo luminescence, 5 h; series mostly up to 61 µM. The essentials:
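ESRE-bla HeLa cells, 1,500 per well, seeded overnight then treated with compounds for 5 hr at 37 C. After the beta-lactamase read, viability in the same wells is measured by CellTiter-Glo luminescence after 30 min at room temperature.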

The nature of test [6]: qHTS assay to identify small molecule antagonists of the retinoid-related orphan receptor gamma (ROR-gamma) signaling pathway - cell viability counter screen (AID 1159520; active = well fitted curve in the direction sought with a large enough effect in the repeat runs; an effect the other way counts as inactive or inconclusive; also: nearly all actives have a fitted effect of over 50% in size; also: potency is read from the fitted curve at half-maximal effect). The following applies: Tet-on RORgamma CHO cells viability, ATP luminescence, 16 h; series mostly up to 92.4 µM. The essentials: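 Tet-on ROR gamma CHO cells were given compounds for 2 hr, then doxycycline hyclate at 1 uM final, and incubated 16 hr at 37 C. Viability was measured as ATP content by CellTiter-Glo luminescence.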

Test [7] can be described thus: qHTS assay to identify small molecule agonists of the AP-1 signaling pathway - cell viability counter screen (AID 1159525). Also: nearly all actives have a fitted effect of over 55% in size. Also: potency is read from the fitted curve at half-maximal effect. The following applies: ME-180 AP-1-bla cells viability, ATP luminescence, 5 h; series mostly up to 76.8 µM. The essentials: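 AP-1-bla ME-180 cells in Opti-MEM with 0.5% dialyzed FBS, compound exposure 5 h at 37 C in 15-point titration. Viability read in the same wells as ATP content by CellTiter-Glo luminescence, normalised to tetra-n-octylammonium bromide and DMSO controls.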

Test [8] in a line: qHTS assay to identify small molecule agonists of the AP-1 signaling pathway (AID 1159526). The note with it: ME-180 (cervical carcinoma) AP-1-bla reporter, beta-lactamase FRET ratio, 5 h; series mostly up to 76.8 µM.
The target of test [9] is Retinoic acid receptor RXR-alpha (Homo sapiens) (UniProt P19793). The test can be described thus: qHTS assay to identify small molecule agonists of the RXR signaling pathway (AID 1159527). Also: nearly all actives have a fitted effect of over 35% in size. Also: potency is read from the fitted curve at half-maximal effect. The note with it: HEK293T RXRa-UAS-bla, beta-lactamase ratio, 16 h; series mostly up to 76.8 µM. The method in brief: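 Compounds in DMSO were added to RXR-alpha-UAS-bla HEK 293T cells kept in 2% charcoal-stripped serum, and incubated 16 hr at 37 C with 5% CO2. Reporter signal came from a 2 hr B/G FRET substrate step.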

Test [10] addresses Nuclear receptor ROR-gamma (Homo sapiens) (UniProt P51449). The test can be described thus: qHTS assay to identify small molecule antagonists of the retinoid-related orphan receptor gamma (ROR-gamma) signaling pathway (AID 1159521; active = well fitted curve in the direction sought with a large enough effect in the repeat runs; an effect the other way counts as inactive or inconclusive; also: nearly all actives have a fitted effect of over 50% in size; also: potency is read from the fitted curve at half-maximal effect). The note with it: Tet-on RORgamma CHO cells, RORE-luciferase, 16 h; series mostly up to 92.4 µM. The essentials:
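Inducible-expression reporter assay: doxycycline (1 uM final) switched on RORγ in CHO cells bearing a ROR response element-luciferase construct, with test compounds present from 2 h beforehand. Decreased luminescence after 16 h defined antagonist activity.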

Where “and” joins values, the source holds several entries; their conditions need not be identical. Equal values may be shown once. Records with an inconclusive call do not appear. The source holds several records for some structures; these can differ, active in one and inactive in another. Calls of active or inactive are those of the source. Unless noted, calls follow the shape of the full dose curve.

Retinoic acid receptor RXR-alpha (Homo sapiens), sequence (P19793 whole entry, looked up): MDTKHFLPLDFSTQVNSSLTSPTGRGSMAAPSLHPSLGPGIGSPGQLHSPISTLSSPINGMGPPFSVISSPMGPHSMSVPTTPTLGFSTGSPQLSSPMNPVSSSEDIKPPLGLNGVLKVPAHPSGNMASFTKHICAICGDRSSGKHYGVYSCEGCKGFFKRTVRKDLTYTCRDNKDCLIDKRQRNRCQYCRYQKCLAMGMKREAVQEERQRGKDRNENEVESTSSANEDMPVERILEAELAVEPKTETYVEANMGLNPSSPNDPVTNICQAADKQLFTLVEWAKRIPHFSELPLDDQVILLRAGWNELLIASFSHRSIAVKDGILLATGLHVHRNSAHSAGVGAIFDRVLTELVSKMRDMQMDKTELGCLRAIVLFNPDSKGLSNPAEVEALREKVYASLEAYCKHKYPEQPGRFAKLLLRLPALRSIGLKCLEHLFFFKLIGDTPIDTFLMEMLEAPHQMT

For the molecule `CN(C)c1ccc(N=O)cc1`, the Potency in test [1] was 19.6 µM (active) and 43.6 µM (active); in test [2] it was “inactive and 19.5 µM (active)”; in test [3], 43.6 µM (active); in test [5] it was 43.6 µM (active); in [6], 15.4 µM (active) and 12.2 µM (active); in [7] it was 21.9 µM (active) and 30.9 µM (active). Moreover, the Potency result in [4] is “inactive”.

`CCCC1CCCCN1` (centres undefined): the Potency entry in test [3], in test [4], in [5], in [6], in test [7] and in test [8] was “inactive” in each case. For the same molecule, the Potency entry in test [9] is “inactive”.

For `CCNC(=O)NC(=O)/C(C#N)=N/OC`, the Potency result in test [2], in test [3], in test [4], in [5], in test [6] and in test [10] was “inactive” in each case. The Potency entry in test [7] and in test [8] was “inactive” each time.

Consider `O=C(Cc1ccccc1)c1ccccc1`, for which the Potency entry in test [1], in [3], in test [4], in test [5], in test [10] and in test [7] was “inactive” in each case. Moreover, the Potency entry in [8] and in [9] was “inactive” throughout.

As to `NP(N)(=O)NC(=O)c1ccc(F)cc1`, the Potency entry in [1], in test [3], in test [4], in test [5], in test [6] and in test [7] was “inactive” throughout. In addition, the Potency entry in test [8] and in [9] was “inactive” in each case.

Regarding `O=C([O-])c1ccccn1.O=C([O-])c1ccccn1.O=C([O-])c1ccccn1.[Cr+3]`, the Potency entry in test [2], in [3], in test [4], in [5], in [6] and in [7] was “inactive” in each case. Moreover, the Potency result in test [8] and in test [9] was “inactive” each time.

As for `Clc1ccc2ccccc2c1`, the Potency result in [1], in [2], in [3], in [4], in test [5] and in test [6] was “inactive” throughout. The Potency result in test [7], in test [8] and in [9] was “inactive” each time.

Turning to `Clc1ccc(Cl)c(Cl)c1`, the Potency result in test [1], in test [3], in [4], in test [5], in test [6] and in test [7] was “inactive” throughout. Moreover, the Potency entry in test [8] was “inactive”. Besides, the Potency result in test [9] is “inactive and 12.3 µM (active)”.

Turning to `CC(C)(C)c1ccc(CCOc2ncnc3ccccc23)cc1`, the Potency entry in [1], in test [2], in test [3], in test [4], in test [5] and in test [6] was “inactive” each time. Moreover, the Potency entry in test [7], in [8] and in test [9] was “inactive” throughout.

For `CCOC(=O)c1cn2nc(OP(=S)(OCC)OCC)cc2nc1C`, the Potency result in test [2], in test [3], in test [4], in [5], in [6] and in test [10] was “inactive” throughout. In addition, the Potency entry in [7] and in [8] was “inactive” throughout.

For the molecule `O=C(NC(=O)c1cc(F)c(F)cc1Cl)Nc1cc(F)ccc1N1CCC(C(=O)O)CC1`, the Potency entry in test [2], in [3], in test [4], in test [5], in test [6] and in test [10] was “inactive” each time. Also, the Potency entry in test [7] and in [8] was “inactive” throughout.

Consider `CCC(C)(C)O`, for which the Potency result in test [1], in test [2], in test [3], in test [4], in test [5] and in test [6] was “inactive” in each case. The Potency entry in test [7], in [8] and in test [9] was “inactive” in each case.

Regarding `CCOC(=O)NC(O)C(Cl)(Cl)Cl` (centres undefined), the Potency entry in test [1], in test [3], in test [4], in test [5], in test [7] and in test [8] was “inactive” in each case. The Potency entry in [9] is “inactive”.

`CCCCNC(=O)OCC#CI`: the Potency in test [1] was 48.7 µM (active) and 43.6 µM (active); in [6], 54.2 µM (active) and 17.2 µM (active); in test [10], 24.2 µM (active); in test [7], 54.7 µM (active). The Potency result in test [3] and in test [5] was “inactive” in each case.

In the case of `C#CC(O)(C=CCl)CC` (centres undefined), the Potency entry in test [1], in [2], in test [3], in test [4], in test [5] and in [10] was “inactive” throughout. Besides, the Potency entry in test [7], in test [8] and in test [9] was “inactive” each time.

The values above are taken from PubChem BioAssay (Tox21).
